In all, about 5,500 compounds went through this assay and about 2,000 (36%) were called active. Not shown: some 18% with an inconclusive outcome. Cut-off read from the data, not from the text of the source: active = normalized growth mostly below about 0.91 (no sharp cut-off); inconclusive = no clear call, values can overlap the other calls; inactive = mostly above about 0.92. Some of the results follow.
Assay: chemical genetic growth profiling, strain panel (AID 1159580);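 note: tested at 20 µM; growth read once vehicle control cultures reached saturation at 30 °C; 1 = growth at the plate median or of vehicle wells; lower values mean less growth of the strain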
Conditions: S. cerevisiae deletion strains, growth OD
[1] = locus YAR019C, strain CDC15, stronger effect = lower value
[2] = locus YBL105C, strain PKC1, stronger effect = lower value
[3] = locus YBR135W, strain CKS1, stronger effect = lower value
[4] = locus YBR136W, strain MEC1, stronger effect = lower value
[5] = locus YBR160W, strain CDC28, stronger effect = lower value
[6] = locus YDL017W, strain CDC7, stronger effect = lower value
[7] = locus YDL028C, strain MPS1, stronger effect = lower value
[8] = locus YDL101C, strain DUN1, stronger effect = lower value
[9] = locus YDL108W, strain KIN28, stronger effect = lower value
[10] = locus YDL132W, strain cdc53, stronger effect = lower value
[11] = locus YDL214C, strain PRR2, stronger effect = lower value
[12] = locus YDR052C, strain DBF4, stronger effect = lower value
[13] = locus YDR054C, strain cdc34, stronger effect = lower value
[14] = locus YDR226W, strain ADK1, stronger effect = lower value
[15] = locus YDR477W, strain SNF1, stronger effect = lower value
[16] = locus YER123W, strain YCK3, stronger effect = lower value
[17] = locus YER133W, strain GLC7, stronger effect = lower value
[18] = locus YFL009W, strain cdc4, stronger effect = lower value
[19] = locus YFL029C, strain CAK1, stronger effect = lower value
[20] = locus YFR003C, strain YPI1, stronger effect = lower value
[21] = locus YFR019W, strain FAB1, stronger effect = lower value
[22] = locus YFR028C, strain CDC14, stronger effect = lower value
[23] = locus YGR040W, strain KSS1, stronger effect = lower value
[24] = locus YGR052W, strain FMP48, stronger effect = lower value
[25] = locus YGR092W, strain DBF2, stronger effect = lower value
[26] = locus YHR030C, strain SLT2, stronger effect = lower value
[27] = locus YHR079C, strain IRE1, stronger effect = lower value
[28] = locus YHR082C, strain KSP1, stronger effect = lower value
[29] = locus YHR205W, strain SCH9, stronger effect = lower value
[30] = locus YIL147C, strain SLN1, stronger effect = lower value
[31] = locus YJL095W, strain BCK1, stronger effect = lower value
[32] = locus YJL128C, strain PBS2, stronger effect = lower value
[33] = locus YJL157C, strain FAR1, stronger effect = lower value
[34] = locus YJR016C, strain ILV3, stronger effect = lower value
[35] = locus YJR066W, strain TOR1 (second series), stronger effect = lower value
[36] = locus YJR066W, strain TOR1, stronger effect = lower value
[37] = locus YKL048C, strain ELM1, stronger effect = lower value
[38] = locus YKL067W, strain YNK1, stronger effect = lower value
[39] = locus YKL101W, strain HSL1, stronger effect = lower value
[40] = locus YKL193C, strain SDS22, stronger effect = lower value
[41] = locus YKL203C, strain TOR2, stronger effect = lower value
[42] = locus YLR113W, strain HOG1, stronger effect = lower value
[43] = locus YLR133W, strain CKI1, stronger effect = lower value
[44] = locus YLR403W, strain SFP1, stronger effect = lower value
[45] = locus YML070W, strain DAK1, stronger effect = lower value
[46] = locus YMR001C, strain CDC5, stronger effect = lower value
[47] = locus YMR205C, strain PFK2 (second series), stronger effect = lower value
[48] = locus YMR277W, strain FCP1, stronger effect = lower value
[49] = locus YNL006W, strain LST8, stronger effect = lower value
[50] = locus YNL020C, strain ARK1, stronger effect = lower value
[51] = locus YNL161W, strain CBK1, stronger effect = lower value
[52] = locus YNL183C, strain NPR1, stronger effect = lower value
[53] = locus YNL207W, strain RIO2, stronger effect = lower value
[54] = locus YNL222W, strain SSU72, stronger effect = lower value
[55] = locus YNL307C, strain MCK1 (second series), stronger effect = lower value
[56] = locus YOL078W, strain AVO1, stronger effect = lower value
[57] = locus YOL136C, strain PFK27, stronger effect = lower value
[58] = locus YOR061W, strain CKA2, stronger effect = lower value
[59] = locus YOR119C, strain RIO1, stronger effect = lower value
[60] = locus YOR231W, strain MKK1, stronger effect = lower value
[61] = locus YOR329C, strain SCD5, stronger effect = lower value
[62] = locus YPL031C, strain PHO85, stronger effect = lower value
[63] = locus YPL153C, strain RAD53, stronger effect = lower value
[64] = locus YPL204W, strain HRR25, stronger effect = lower value
[65] = locus YPL209C, strain IPL1, stronger effect = lower value
[66] = locus YPL256C, strain CLN2, stronger effect = lower value
[67] = locus YPR025C, strain CCL1, stronger effect = lower value
[68] = locus YPR106W, strain ISR1, stronger effect = lower value
[69] = locus YPR111W, strain DBF20, stronger effect = lower value
[70] = strain NNK1, stronger effect = lower value
[71] = strain TSCII, stronger effect = lower value

Measured: normalized growth

COc1ccc(/C=C2\CSc3ccc(F)cc3C2=O)cc1
active: [26] 0.771 | [42] 0.763
inactive: [1] 0.955 | [2] 0.96 | [3] 0.951 | [4] 0.971 | [5] 0.961 | [6] 0.966 | [7] 0.931 | [8] 0.968 | [9] 0.955 | [10] 0.947 | [11] 0.932 | [12] 0.977 | [13] 0.953 | [14] 0.965 | [15] 0.916 | [16] 0.896 | [17] 0.916 | [18] 0.934 | [19] 0.947 | [20] 0.96 | [21] 0.953 | [22] 0.93 | [23] 0.917 | [24] 0.939 | [25] 0.925 | [27] 0.909 | [28] 0.949 | [29] 0.899 | [30] 0.969 | [31] 0.9 | [32] 0.91 | [33] 0.927 | [34] 0.973 | [35] 0.909 | [36] 0.874 | [37] 0.949 | [38] 0.911 | [39] 0.927 | [40] 0.941 | [41] 1.01 | [43] 0.949 | [44] 0.928 | [45] 0.91 | [46] 0.952 | [47] 0.942 | [48] 0.929 | [49] 0.967 | [50] 0.955 | [51] 0.951 | [52] 0.935 | [53] 0.969 | [54] 0.952 | [55] 0.927 | [56] 0.94 | [57] 0.902 | [58] 0.933 | [59] 0.95 | [60] 0.879 | [61] 0.964 | [62] 0.914 | [63] 0.929 | [64] 0.912 | [65] 0.959 | [66] 0.87 | [67] 0.958 | [68] 0.962 | [69] 0.938 | [70] 0.962 | [71] 0.946

Cc1ccc(/C=C2\CSc3ccc(F)cc3C2=O)cc1
inactive: [1] 0.942 | [2] 0.955 | [3] 0.953 | [4] 0.953 | [5] 0.959 | [6] 0.958 | [7] 0.932 | [8] 0.971 | [9] 0.93 | [10] 0.937 | [11] 0.892 | [12] 0.972 | [13] 0.94 | [14] 0.952 | [15] 0.892 | [16] 0.864 | [17] 0.902 | [18] 0.904 | [19] 0.946 | [20] 0.954 | [21] 0.934 | [22] 0.935 | [23] 0.889 | [24] 0.91 | [25] 0.86 | [27] 0.856 | [28] 0.915 | [29] 0.845 | [30] 0.953 | [31] 0.859 | [32] 0.888 | [33] 0.906 | [34] 0.956 | [35] 0.869 | [36] 0.862 | [37] 0.92 | [38] 0.885 | [39] 0.895 | [40] 0.938 | [41] 0.985 | [43] 0.915 | [44] 0.898 | [45] 0.882 | [46] 0.944 | [47] 0.911 | [48] 0.923 | [49] 0.952 | [50] 0.915 | [51] 0.955 | [52] 0.903 | [53] 0.945 | [54] 0.937 | [55] 0.85 | [56] 0.945 | [57] 0.881 | [58] 0.887 | [59] 0.932 | [60] 0.835 | [61] 0.956 | [62] 0.896 | [63] 0.888 | [64] 0.876 | [65] 0.952 | [67] 0.958 | [68] 0.952 | [69] 0.916 | [70] 0.946 | [71] 0.942
active: [26] 0.706 | [42] 0.697 | [66] 0.831

CC1=C(CC(=O)O)c2cc(F)ccc2/C1=C\c1ccc(S(C)(=O)=O)cc1
inactive: locus YAL013W, strain DEP1, stronger effect = lower value 1.02 | locus YAL040C, strain CLN3, stronger effect = lower value 0.996 | locus YCL061C, strain MRC1 (second series), stronger effect = lower value 0.99 | locus YDR150W, strain NUM1, stronger effect = lower value 0.989 | locus YDR363W, strain ESC2, stronger effect = lower value 1.02 | locus YER002W, strain NOP16, stronger effect = lower value 1 | locus YGR229C, strain SMI1, stronger effect = lower value 1.04 | locus YMR307W, strain GAS1, stronger effect = lower value 0.946 | locus YNL153C, strain GIM3, stronger effect = lower value 0.982 | locus YNL175C, strain NOP13, stronger effect = lower value 0.98 | locus YNL197C, strain WHI3, stronger effect = lower value 0.979 | locus YNL224C, strain SQS1, stronger effect = lower value 0.99 | locus YNL322C, strain KRE1, stronger effect = lower value 1 | locus YOR083W, strain WHI5 (second series), stronger effect = lower value 0.973 | locus YPL055C, strain LGE1, stronger effect = lower value 1.05
